Assay results: PubChem BioAssay
The source made the active and inactive calls. Unless noted, no rule for the calls is given here.

Experiments:
[1] = test system: Wnt5a (protein binding on small-molecule microarray); test: small molecules binding Wnt5a protein – biophysical, small-molecule microarray, 635/667 nm fluorescence, primary screen (AID 1142); details: 635 nm fluorescence, higher = more signal;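 also: fluorescence read at 667 nm with signal to noise per printed feature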
[2] = ATP-based viability of Huh7 replicon cells – cell-based, CellTiter-Glo luminescence, basal, 48 h, cytotoxicity control for HCV replication inhibitor project, primary screen (AID 1143); details: higher = more signal, called active from +8 up or from −8 down;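 also: Huh7 hepatoma cells carrying a hepatitis C replication reporter with no stimulus; test concentration not given here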
[3] = Pseudomonas biofilm growth suppression – PAO1 strain, BacTiter-Glo luminescence, LB-PBS, primary screen (AID 1144); details: P. aeruginosa PAO1 biofilm, 12 h, higher = more signal
[4] = basal CRE-LacZ reporter activity in PC12 – cell-based, unstimulated, primary screen (AID 1145); details: no forskolin, luminescence, 4.5 h, higher = more signal, called active from +8 up or from −8 down
[5] = forskolin-driven CRE-LacZ activity in PC12 – cell-based, CRE-LacZ reporter, forskolin-stimulated, primary screen (AID 1146); details: luminescence, 4.5 h, higher = more signal, called active from +8 up or from −8 down;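 also: PC12 cells with 6xCRE LacZ reporter stimulated by forskolin 10 µM; beta-galactosidase reporter signal reflecting CREB driven transcription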
[6] = biological target: Streptavidin (Streptomyces avidinii) (UniProt P22629); test: compounds binding control protein streptavidin – biophysical, small-molecule microarray, 635/667 nm fluorescence, artefact control for SMM compound annotation, primary screen (AID 1147); details: higher = more signal;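 also: signal reflects streptavidin binding to arrayed compounds as a control protein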
[7] = probe aInhba binding on compound microarray – biochemical, small-molecule microarray, 635/667 nm fluorescence, primary screen (AID 1148); details: higher = more signal;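 also: score merges 667nm spot fluorescence with signal-to-noise for antibody binding to printed compounds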
Torsin-1A (Homo sapiens) [8] = biological target: Torsin-1A (Homo sapiens) (UniProt O14656); test: TOR1A wild-type binding on microarray – cell lysate, small-molecule microarray, lysate, 635/667 nm, primary screen (AID 1149); details: COS7 hTOR1A-WT lysate, 635 nm fluorescence, higher = more signal
Torsin-1A (Homo sapiens) [9] = biological target: Torsin-1A (Homo sapiens) (UniProt O14656); test: torsin A mutant lysate binding on microarrays – cell lysate, small-molecule microarray, COS7 lysate, 635/667 nm fluorescence, primary screen (AID 1150); details: COS7 hTOR1A mutant lysate, 635 nm fluorescence, higher = more signal;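 also: score pools 667 nm emission and signal to noise measuring lysate protein binding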
[10] = test system: Sonic hedgehog protein (Shh); test: Sonic hedgehog microarray binding compounds – biochemical, small-molecule microarray, 635/667 nm fluorescence, primary screen (AID 1151); details: 635 nm fluorescence, higher = more signal;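 also: Shh protein binding to compounds spotted on small-molecule microarray slides; score combines spot fluorescence intensity with signal-to-noise across triplicate slides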
[11] = optical density shifts of acrAB sulA E. coli – strain DRC41, OD650, 48 h, E. coli filamentation inducer project, primary screen (AID 1152); details: higher = more signal, called active from +8 up or from −8 down;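 also: E. coli MC1000 strain DRC41 lacking acrAB efflux pump and sulA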
[12] = probe aLefty1 binding on compound microarray – biochemical, small-molecule microarray, 635/667 nm fluorescence, primary screen (AID 1153); details: higher = more signal;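 also: score merges spot fluorescence with signal-to-noise ratio from the scanned slide images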
[13] = plasmodial surface anion channel blockers, osmotic lysis – cell-based, P. falciparum Indochina, OD700, 1 h, primary screen (AID 1154); details: P. falciparum Indochina infected RBC osmotic lysis, higher = more signal, called active from +8 up or from −8 down
[14] = plasmodial surface anion channel blockers, osmotic lysis – cell-based, P. falciparum Indochina, OD700, 2 h, primary screen (AID 1155);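 also: lysis reports solute entry through the parasite surface anion channel PSAC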; details: P. falciparum Indochina infected erythrocytes, higher = more signal, called active from +8 up or from −8 down
[15] = changes in parasitized red cell lysis, either direction – P. falciparum Indochina, OD700, 3 h, PSAC antagonist project, primary screen (AID 1156); details: P. falciparum-infected erythrocytes, osmotic lysis, higher = more signal, called active from +8 up or from −8 down
[16] = plasmodial surface anion channel blockers, osmotic lysis – cell-based, P. falciparum Indochina, OD700, 18 h, primary screen (AID 1157); details: P. falciparum Indochina infected erythrocytes, osmotic lysis OD700, 18 h; higher = more signal, called active from +8 up or from −8 down
[17] = S6 kinase pathway phospho-S6 level changes – cell-based, A549, cytoblot, luminescence, serum-stimulated, primary screen (AID 1158); details: 5 h, higher = more signal;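 also: serum-stimulated A549 lung adenocarcinoma cells; signal is phosphorylated S6 detected by cytoblot immunostaining with HRP secondary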
[18] = biological target: NADPH oxidase 2 (Homo sapiens) (UniProt P04839); test: compounds shifting NOX2 Amplex Red fluorescence – cell-based, HEK293-NOX2, PMA-stimulated, NOX inhibitor project, primary screen (AID 1159); details: 45 min, higher = more signal, called active from +8 up or from −8 down; also: test concentration not given here
[19] = biological target: NADPH oxidase 4 (Homo sapiens) (UniProt Q9NPH5); test: compounds shifting NOX4 Amplex Red fluorescence – cell-based, HEK293-NOX4, tetracycline-induced, NOX inhibitor project, primary screen (AID 1160); details: HEK293-NOX4, Amplex Red H2O2 fluorescence, 45 min; higher = more signal, called active from +8 up or from −8 down
[20] = biological target: NADPH oxidase 5 (Homo sapiens) (UniProt Q96PH1); test: compounds shifting NOX5 Amplex Red fluorescence – cell-based, HEK293-NOX5, NOX inhibitor project, primary screen (AID 1161); details: HEK293-NOX5, ionomycin, 45 min, higher = more signal
Chain of NADPH oxidase 5 (Homo sapiens) (Q96PH1 whole entry, looked up): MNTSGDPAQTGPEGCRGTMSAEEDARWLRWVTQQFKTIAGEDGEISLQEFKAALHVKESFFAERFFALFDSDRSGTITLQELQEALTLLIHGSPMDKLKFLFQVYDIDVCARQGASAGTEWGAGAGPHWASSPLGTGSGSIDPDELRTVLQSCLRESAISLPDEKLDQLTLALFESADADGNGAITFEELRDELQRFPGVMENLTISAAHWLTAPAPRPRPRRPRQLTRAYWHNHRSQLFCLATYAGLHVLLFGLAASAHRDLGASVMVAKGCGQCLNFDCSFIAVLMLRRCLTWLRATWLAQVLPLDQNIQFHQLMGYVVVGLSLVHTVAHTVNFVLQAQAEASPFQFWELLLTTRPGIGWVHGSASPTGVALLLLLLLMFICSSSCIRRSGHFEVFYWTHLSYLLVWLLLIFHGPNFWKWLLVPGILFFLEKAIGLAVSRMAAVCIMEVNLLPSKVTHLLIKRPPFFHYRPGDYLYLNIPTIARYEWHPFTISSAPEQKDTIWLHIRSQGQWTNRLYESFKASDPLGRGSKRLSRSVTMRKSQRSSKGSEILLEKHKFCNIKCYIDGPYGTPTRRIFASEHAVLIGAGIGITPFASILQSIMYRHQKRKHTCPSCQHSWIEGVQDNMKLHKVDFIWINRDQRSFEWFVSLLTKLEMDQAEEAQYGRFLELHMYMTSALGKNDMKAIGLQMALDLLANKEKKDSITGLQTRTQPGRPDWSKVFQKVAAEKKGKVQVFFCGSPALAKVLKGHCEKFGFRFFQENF

Chain of NADPH oxidase 2 (Homo sapiens) (P04839 whole entry, looked up): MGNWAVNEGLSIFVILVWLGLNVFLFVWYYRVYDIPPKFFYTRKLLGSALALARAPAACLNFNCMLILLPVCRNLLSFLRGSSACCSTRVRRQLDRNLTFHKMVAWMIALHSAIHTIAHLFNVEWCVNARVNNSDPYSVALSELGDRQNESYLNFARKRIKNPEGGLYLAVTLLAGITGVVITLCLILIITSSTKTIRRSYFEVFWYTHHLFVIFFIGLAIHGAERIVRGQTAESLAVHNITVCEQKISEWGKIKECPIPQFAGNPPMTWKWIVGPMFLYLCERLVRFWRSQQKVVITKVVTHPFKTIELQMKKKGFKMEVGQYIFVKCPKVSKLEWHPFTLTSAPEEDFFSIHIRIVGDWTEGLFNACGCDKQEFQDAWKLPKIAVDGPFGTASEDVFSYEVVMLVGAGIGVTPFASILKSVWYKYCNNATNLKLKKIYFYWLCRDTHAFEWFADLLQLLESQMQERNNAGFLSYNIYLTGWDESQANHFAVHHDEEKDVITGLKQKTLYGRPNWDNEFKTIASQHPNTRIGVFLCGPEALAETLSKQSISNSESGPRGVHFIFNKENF
Chain of Streptavidin (Streptomyces avidinii) (P22629 whole entry, looked up): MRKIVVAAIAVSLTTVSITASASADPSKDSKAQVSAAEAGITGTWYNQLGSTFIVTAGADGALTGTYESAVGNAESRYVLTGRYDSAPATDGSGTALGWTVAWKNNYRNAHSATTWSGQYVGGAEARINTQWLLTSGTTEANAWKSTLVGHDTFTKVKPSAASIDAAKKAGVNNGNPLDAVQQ
Chain of Torsin-1A (Homo sapiens) (O14656 whole entry, looked up): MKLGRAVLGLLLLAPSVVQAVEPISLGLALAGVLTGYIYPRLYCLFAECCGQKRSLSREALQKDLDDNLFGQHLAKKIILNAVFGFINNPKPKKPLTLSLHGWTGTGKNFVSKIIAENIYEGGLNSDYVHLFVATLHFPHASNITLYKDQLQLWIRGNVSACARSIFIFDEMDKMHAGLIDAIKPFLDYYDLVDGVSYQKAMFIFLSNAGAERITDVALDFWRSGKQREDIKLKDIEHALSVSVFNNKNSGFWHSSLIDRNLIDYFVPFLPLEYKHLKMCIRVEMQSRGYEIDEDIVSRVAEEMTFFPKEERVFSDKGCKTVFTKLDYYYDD
Chain of NADPH oxidase 4 (Homo sapiens) (Q9NPH5 whole entry, looked up): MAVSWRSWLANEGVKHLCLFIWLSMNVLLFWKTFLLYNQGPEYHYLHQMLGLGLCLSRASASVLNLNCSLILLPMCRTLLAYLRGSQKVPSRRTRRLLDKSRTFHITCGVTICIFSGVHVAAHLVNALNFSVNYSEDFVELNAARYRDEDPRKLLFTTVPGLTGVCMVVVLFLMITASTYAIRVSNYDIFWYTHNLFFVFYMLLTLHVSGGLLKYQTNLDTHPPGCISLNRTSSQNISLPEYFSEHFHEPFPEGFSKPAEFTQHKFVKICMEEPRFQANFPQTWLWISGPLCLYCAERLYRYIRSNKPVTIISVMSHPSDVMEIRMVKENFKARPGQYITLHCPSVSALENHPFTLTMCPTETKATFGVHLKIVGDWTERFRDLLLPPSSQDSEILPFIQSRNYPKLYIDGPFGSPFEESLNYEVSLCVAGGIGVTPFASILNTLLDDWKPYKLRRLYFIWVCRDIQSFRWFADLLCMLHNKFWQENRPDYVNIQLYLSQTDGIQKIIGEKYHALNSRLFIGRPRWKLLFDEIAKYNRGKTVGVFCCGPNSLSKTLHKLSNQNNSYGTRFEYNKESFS

COC(=O)[C@@]1(Cc2ccc(F)cc2)[C@H]2c3cc(C(=O)N4CCCC4)n(Cc4cc(F)cc5c4OCOC5)c3C[C@H]2CN1C(=O)c1ccccc1
composite z-score [1]: 0.547
z-score [2]: -3.39 (inactive)
z-score [3]: 0.403 (inactive)
z-score [4]: -0.372 (inactive)
z-score [5]: 0.755 (inactive)
composite z-score [6]: 1.57
composite z-score [7]: 0.328
composite z-score (Torsin-1A (Homo sapiens) [8]): -0.659
composite z-score (Torsin-1A (Homo sapiens) [9]): -0.212
composite z-score [10]: 0.229
z-score [11]: -2.25 (inactive)
composite z-score [12]: 0.617
z-score [13]: 3.29 (inactive)
z-score [14]: 0.273 (inactive)
z-score [15]: 3.36 (inactive)
z-score [16]: 0.886 (inactive)
z-score [17]: 0.0568
z-score [18]: -0.332 (inactive)
z-score [19]: 0.115 (inactive)
z-score [20]: 0.853

O=C1C[C@]2(c3ccc([N+](=O)[O-])cc3)C(=O)N(C3CC3)c3cc(CO)ccc3[C@H]2N1C1CCCCC1
composite z-score [1]: -0.0069
z-score [2]: 1.09 (inactive)
z-score [3]: -0.21 (inactive)
z-score [4]: 0.802 (inactive)
z-score [5]: 0.634 (inactive)
composite z-score [6]: 0.358
composite z-score [7]: -0.159
composite z-score (Torsin-1A (Homo sapiens) [8]): -0.145
composite z-score (Torsin-1A (Homo sapiens) [9]): -0.192
composite z-score [10]: 0.147
z-score [11]: -0.348 (inactive)
composite z-score [12]: 0.91
z-score [13]: -0.58 (inactive)
z-score [14]: 0.0608 (inactive)
z-score [15]: -1.35 (inactive)
z-score [16]: -0.0894 (inactive)
z-score [17]: -0.278
z-score [18]: 0.0692 (inactive)
z-score [19]: 0.987 (inactive)
z-score [20]: 0.0695

CC(C)N1C(=O)c2ccccc2[C@](C)(C(=O)NCC(F)(F)F)[C@@H]1c1ccc(CO)cc1
composite z-score [1]: -0.218
z-score [2]: -0.167 (inactive)
z-score [3]: 0.633 (inactive)
z-score [4]: 0.414 (inactive)
z-score [5]: -0.0278 (inactive)
composite z-score [6]: -0.913
composite z-score [7]: 0.0516
composite z-score (Torsin-1A (Homo sapiens) [8]): -0.978
composite z-score (Torsin-1A (Homo sapiens) [9]): 0.33
composite z-score [10]: -0.982
z-score [11]: 0.481 (inactive)
composite z-score [12]: 0.402
z-score [13]: 0.834 (inactive)
z-score [14]: -0.0162 (inactive)
z-score [15]: -0.377 (inactive)
z-score [16]: -0.16 (inactive)
z-score [17]: 0.0308
z-score [18]: 0.91 (inactive)
z-score [19]: 0.89 (inactive)
z-score [20]: 0.783

NC(=O)N1C(=O)C2C(C1=O)C1C=C(CCCO)C2C(C2CC2)N1Cc1sc2ccccc2c1Cl (stereo not given)
composite z-score [1]: 0.588
z-score [2]: -0.205 (inactive)
z-score [3]: 0.0825 (inactive)
z-score [4]: 0.261 (inactive)
z-score [5]: -0.654 (inactive)
composite z-score [6]: 0.526
composite z-score [7]: -0.0371
composite z-score (Torsin-1A (Homo sapiens) [8]): 0.842
composite z-score (Torsin-1A (Homo sapiens) [9]): 0.82
composite z-score [10]: 0.726
z-score [11]: 0.4 (inactive)
composite z-score [12]: 0.105
z-score [13]: 13.4 (active)
z-score [14]: 2.12 (inactive)
z-score [15]: 0.394 (inactive)
z-score [16]: 1.07 (inactive)
z-score [17]: 0.125
z-score [18]: 2.74 (inactive)
z-score [19]: 0.923 (inactive)
z-score [20]: -0.549

COC(=O)C(CC#Cc1ccc2c(c1)[C@]1(C(=O)N2)[C@H](C(=O)NC[C@H](O)c2ccccc2)[C@H]2C(=O)O[C@H](c3ccccc3)[C@H](c3ccccc3)N2[C@@H]1c1ccccc1OCCO)C(=O)OC
composite z-score [1]: 0.649
z-score [2]: -6.04 (inactive)
z-score [3]: -1.21 (inactive)
z-score [4]: -0.671 (inactive)
z-score [5]: -0.276 (inactive)
composite z-score [6]: 0.703
composite z-score [7]: 0.0154
composite z-score (Torsin-1A (Homo sapiens) [8]): 0.326
composite z-score (Torsin-1A (Homo sapiens) [9]): 0.506
composite z-score [10]: 1.32
z-score [11]: 1.52 (inactive)
composite z-score [12]: -0.0559
z-score [13]: 4.2 (inactive)
z-score [14]: 0.574 (inactive)
z-score [15]: 0.725 (inactive)
z-score [16]: -0.124 (inactive)
z-score [17]: 1.46
z-score [18]: 0.504 (inactive)
z-score [19]: -0.421 (inactive)
z-score [20]: -2.45

O=C(NCC(O)CO)[C@@]1(CCS(=O)(=O)c2ccccc2)N=C(c2ccc(OCCCO)cc2)O[C@H]1c1ccccc1 (stereo not given in full)
composite z-score [1]: 0.274
z-score [2]: -3.75 (inactive)
z-score [3]: -0.513 (inactive)
z-score [4]: 0.675 (inactive)
z-score [5]: -1.04 (inactive)
composite z-score [6]: 1.4
composite z-score [7]: 0.212
composite z-score (Torsin-1A (Homo sapiens) [8]): 0.449
composite z-score (Torsin-1A (Homo sapiens) [9]): 1.23
composite z-score [10]: -1.04
z-score [11]: -0.295 (inactive)
composite z-score [12]: 0.419
z-score [13]: 25.6 (active)
z-score [14]: 19.1 (active)
z-score [15]: 2.38 (inactive)
z-score [16]: 1.39 (inactive)
z-score [17]: 1.07
z-score [18]: -0.356 (inactive)
z-score [19]: 1.47 (inactive)
z-score [20]: 1.33

COC(=O)C1=CC(CCCO)=CC(c2cccs2)N(Cc2cc3c(cc2Br)OCO3)C=C1C(=O)OC (stereo not given)
composite z-score [1]: 0.46
z-score [2]: -1.96 (inactive)
z-score [3]: 0.587 (inactive)
z-score [4]: 0.326 (inactive)
z-score [5]: 0.458 (inactive)
composite z-score [6]: 1.99
composite z-score [7]: 0.0659
composite z-score (Torsin-1A (Homo sapiens) [8]): 0.565
composite z-score (Torsin-1A (Homo sapiens) [9]): 1.12
composite z-score [10]: 0.322
z-score [11]: 0.801 (inactive)
composite z-score [12]: -0.0629
z-score [13]: 5.84 (inactive)
z-score [14]: 1.17 (inactive)
z-score [15]: 0.277 (inactive)
z-score [16]: 0.621 (inactive)
z-score [17]: -0.176
z-score [18]: 1 (inactive)
z-score [19]: -1.26 (inactive)
z-score [20]: 1.05

COc1ccc(C(O)C2C=CC3C(=O)N(c4ccccc4)C(=O)C3N2Nc2ccc(C#N)cc2)cc1OCc1ccccc1 (stereo not given)
composite z-score [1]: 0.512
z-score [2]: 0.0667 (inactive)
z-score [3]: -0.753 (inactive)
z-score [4]: 1.39 (inactive)
z-score [5]: 0.338 (inactive)
composite z-score [6]: 1.65
composite z-score [7]: 0.274
composite z-score (Torsin-1A (Homo sapiens) [8]): 0.056
composite z-score (Torsin-1A (Homo sapiens) [9]): 1.12
composite z-score [10]: -0.189
z-score [11]: -1.37 (inactive)
composite z-score [12]: 0.482
z-score [13]: 9.41 (active)
z-score [14]: 2.2 (inactive)
z-score [15]: 0.918 (inactive)
z-score [16]: 1.27 (inactive)
z-score [17]: -0.98
z-score [18]: -1.69 (inactive)
z-score [19]: -2.41 (inactive)
z-score [20]: -2.45

CO[C@H]1O[C@H](CO)[C@@H](OC(=O)Nc2ccc3c(c2)OCO3)[C@H](OC(=O)Nc2ccccc2-c2ccccc2)[C@H]1OC(=O)Nc1ccccc1-c1ccccc1
composite z-score [1]: 1.07
z-score [2]: -5.61 (inactive)
z-score [3]: -0.378 (inactive)
z-score [4]: 1.5 (inactive)
z-score [5]: -1.05 (inactive)
composite z-score [6]: 0.2
composite z-score [7]: 0.196
composite z-score (Torsin-1A (Homo sapiens) [8]): 0.384
composite z-score (Torsin-1A (Homo sapiens) [9]): 1.55
composite z-score [10]: 0.333
z-score [11]: -0.133 (inactive)
composite z-score [12]: -0.0536
z-score [13]: 2.14 (inactive)
z-score [14]: 0.825 (inactive)
z-score [15]: -0.124 (inactive)
z-score [16]: 1.21 (inactive)
z-score [17]: -0.311
z-score [18]: -4.55 (inactive)
z-score [19]: -0.707 (inactive)
z-score [20]: -0.848
